# Measurements from PubChem BioAssay AID1159580 (chemical genetic matrix, 2015).
# Among all 5,500 compounds or so, about 2,000 (36%) were called active. Not shown: some 18% with an inconclusive outcome. The list shows a part of the results. Unmarked numbers belong to inactive results. Rule as the data show it: active = normalized growth mostly below about 0.91 (no sharp cut-off); inconclusive = no clear call, values can overlap the other calls; inactive = mostly above about 0.92.
# Experiment: chemical genetic growth profiling, strain panel (AID 1159580);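 also: tested at 20 µM; growth read once vehicle control cultures reached saturation at 30 °C; 1 = growth at the plate median or of vehicle wells; lower values mean less growth of the strain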
# Settings: growth OD
smiles,measurement,setting,value
CC(=O)Oc1ccc(O)cc1,normalized growth,"S. cerevisiae deletion strains, locus YJL187C, strain SWE1, stronger effect = lower value",0.978
same,normalized growth,"S. cerevisiae deletion strains, locus YJR043C, strain POL32, stronger effect = lower value",0.929
same,normalized growth,"S. cerevisiae deletion strains, locus YJR075W, strain HOC1, stronger effect = lower value",0.955
same,normalized growth,"S. cerevisiae deletion strains, locus YKL009W, strain mrt4, stronger effect = lower value",1.02
same,normalized growth,"S. cerevisiae deletion strains, locus YKL068W, stronger effect = lower value",1.01
same,normalized growth,"S. cerevisiae deletion strains, locus YKL085W, strain MDH1 (second series), stronger effect = lower value",1.04
same,normalized growth,"S. cerevisiae deletion strains, locus YKL085W, strain MDH1, stronger effect = lower value",1.04
same,normalized growth,"S. cerevisiae deletion strains, locus YKL160W, strain elf1, stronger effect = lower value",0.995
same,normalized growth,"S. cerevisiae deletion strains, locus YKR001C, strain vps1, stronger effect = lower value",0.945
same,normalized growth,"S. cerevisiae deletion strains, locus YKR026C, strain gcn3, stronger effect = lower value",0.979
same,normalized growth,"S. cerevisiae deletion strains, locus YKR091W, strain srl3, stronger effect = lower value",0.985
same,normalized growth,"S. cerevisiae deletion strains, locus YLL001W, strain dnm1, stronger effect = lower value",0.994
same,normalized growth,"S. cerevisiae deletion strains, locus YLL026W, stronger effect = lower value",0.987
same,normalized growth,"S. cerevisiae deletion strains, locus YLL041C, strain sdh2, stronger effect = lower value",0.99
same,normalized growth,"S. cerevisiae deletion strains, locus YLR027C, strain aat2, stronger effect = lower value",0.993
same,normalized growth,"S. cerevisiae deletion strains, locus YLR039C, strain RIC1, stronger effect = lower value",1.05
same,normalized growth,"S. cerevisiae deletion strains, locus YLR058C, strain SHM2, stronger effect = lower value",0.991
same,normalized growth,"S. cerevisiae deletion strains, locus YLR102C, strain apc9, stronger effect = lower value",1.02
same,normalized growth,"S. cerevisiae deletion strains, locus YLR221C, strain rsa3, stronger effect = lower value",0.959
same,normalized growth,"S. cerevisiae deletion strains, locus YLR258W, strain gsy2, stronger effect = lower value",0.989
same,normalized growth,"S. cerevisiae deletion strains, locus YLR262C, strain YPT6 (second series), stronger effect = lower value",0.996
same,normalized growth,"S. cerevisiae deletion strains, locus YLR262C, strain YPT6, stronger effect = lower value",0.926
same,normalized growth,"S. cerevisiae deletion strains, locus YLR268W, strain sec22, stronger effect = lower value",0.977
same,normalized growth,"S. cerevisiae deletion strains, locus YLR320W, strain mms22, stronger effect = lower value",0.923
same,normalized growth,"S. cerevisiae deletion strains, locus YLR330W, strain CHS5, stronger effect = lower value",0.914 (active)
same,normalized growth,"S. cerevisiae deletion strains, locus YLR342W, strain FKS1 (second series), stronger effect = lower value",0.819
same,normalized growth,"S. cerevisiae deletion strains, locus YLR342W, strain FKS1, stronger effect = lower value",0.979
same,normalized growth,"S. cerevisiae deletion strains, locus YLR357W, strain rsc2, stronger effect = lower value",0.988
same,normalized growth,"S. cerevisiae deletion strains, locus YLR370C, strain arc18, stronger effect = lower value",1
same,normalized growth,"S. cerevisiae deletion strains, locus YLR371W, strain rom2, stronger effect = lower value",1.02
same,normalized growth,"S. cerevisiae deletion strains, locus YLR384C, strain iki3, stronger effect = lower value",0.997
same,normalized growth,"S. cerevisiae deletion strains, locus YLR418C, strain cdc73, stronger effect = lower value",0.934
same,normalized growth,"S. cerevisiae deletion strains, locus YML016C, strain PPZ1, stronger effect = lower value",1.01
same,normalized growth,"S. cerevisiae deletion strains, locus YML032C, strain rad52, stronger effect = lower value",0.967
same,normalized growth,"S. cerevisiae deletion strains, locus YML120C, strain ndi1, stronger effect = lower value",1.02
same,normalized growth,"S. cerevisiae deletion strains, locus YML124C, strain tub3, stronger effect = lower value",1.03
same,normalized growth,"S. cerevisiae deletion strains, locus YMR058W, strain fet3, stronger effect = lower value",0.979
same,normalized growth,"S. cerevisiae deletion strains, locus YMR078C, strain ctf18, stronger effect = lower value",1.03
same,normalized growth,"S. cerevisiae deletion strains, locus YMR125W, strain sto1, stronger effect = lower value",0.977
same,normalized growth,"S. cerevisiae deletion strains, locus YMR129W, stronger effect = lower value",0.99
same,normalized growth,"S. cerevisiae deletion strains, locus YMR205C, strain PFK2, stronger effect = lower value",1
same,normalized growth,"S. cerevisiae deletion strains, locus YMR223W, strain ubp8, stronger effect = lower value",1
same,normalized growth,"S. cerevisiae deletion strains, locus YMR231W, strain pep5, stronger effect = lower value",0.962
same,normalized growth,"S. cerevisiae deletion strains, locus YMR263W, strain SAP30, stronger effect = lower value",0.991
same,normalized growth,"S. cerevisiae deletion strains, locus YMR307W, strain GAS1, stronger effect = lower value",0.791
same,normalized growth,"S. cerevisiae deletion strains, locus YNL067W, strain RPL9B, stronger effect = lower value",0.966
same,normalized growth,"S. cerevisiae deletion strains, locus YNL071W, strain lat1, stronger effect = lower value",0.961
same,normalized growth,"S. cerevisiae deletion strains, locus YNL128W, strain TEP1, stronger effect = lower value",1.01
same,normalized growth,"S. cerevisiae deletion strains, locus YNL153C, strain GIM3, stronger effect = lower value",0.956
same,normalized growth,"S. cerevisiae deletion strains, locus YNL209W, strain ssb2, stronger effect = lower value",0.988
same,normalized growth,"S. cerevisiae deletion strains, locus YNL233W, strain BNI4, stronger effect = lower value",0.94
same,normalized growth,"S. cerevisiae deletion strains, locus YNL248C, strain rpa49, stronger effect = lower value",0.956
same,normalized growth,"S. cerevisiae deletion strains, locus YNL250W, strain rad50, stronger effect = lower value",1.04
same,normalized growth,"S. cerevisiae deletion strains, locus YNL271C, strain bni1, stronger effect = lower value",1.04
same,normalized growth,"S. cerevisiae deletion strains, locus YNL298W, strain CLA4, stronger effect = lower value",1.03
same,normalized growth,"S. cerevisiae deletion strains, locus YNL307C, strain MCK1, stronger effect = lower value",0.96
same,normalized growth,"S. cerevisiae deletion strains, locus YNL322C, strain KRE1 (second series), stronger effect = lower value",0.993
same,normalized growth,"S. cerevisiae deletion strains, locus YNL322C, strain KRE1, stronger effect = lower value",0.996
same,normalized growth,"S. cerevisiae deletion strains, locus YNR049C, strain mso1, stronger effect = lower value",0.989
same,normalized growth,"S. cerevisiae deletion strains, locus YNR052C, strain pop2, stronger effect = lower value",1.02
same,normalized growth,"S. cerevisiae deletion strains, locus YOL012C, strain htz1",0.741
same,normalized growth,"S. cerevisiae deletion strains, locus YOL147C, strain pex11, stronger effect = lower value",1.03
same,normalized growth,"S. cerevisiae deletion strains, locus YOR001W, strain rrp6, stronger effect = lower value",0.992
same,normalized growth,"S. cerevisiae deletion strains, locus YOR061W, strain CKA2, stronger effect = lower value",1.01
same,normalized growth,"S. cerevisiae deletion strains, locus YOR069W, strain VPS5, stronger effect = lower value",1.01
same,normalized growth,"S. cerevisiae deletion strains, locus YOR070C, strain gyp1, stronger effect = lower value",0.975
same,normalized growth,"S. cerevisiae deletion strains, locus YOR080W, strain dia2, stronger effect = lower value",0.998
same,normalized growth,"S. cerevisiae deletion strains, locus YOR083W, strain WHI5, stronger effect = lower value",0.974
same,normalized growth,"S. cerevisiae deletion strains, locus YOR106W, strain vam3, stronger effect = lower value",0.995
same,normalized growth,"S. cerevisiae deletion strains, locus YOR136W, strain idh2, stronger effect = lower value",1.01
same,normalized growth,"S. cerevisiae deletion strains, locus YOR144C, strain elg1, stronger effect = lower value",1.03
same,normalized growth,"S. cerevisiae deletion strains, locus YOR184W, strain ser1, stronger effect = lower value",0.984
same,normalized growth,"S. cerevisiae deletion strains, locus YOR265W, strain rbl2, stronger effect = lower value",1.01
same,normalized growth,"S. cerevisiae deletion strains, locus YOR270C, strain vph1, stronger effect = lower value",0.986
same,normalized growth,"S. cerevisiae deletion strains, locus YOR290C, strain snf2, stronger effect = lower value",0.995
same,normalized growth,"S. cerevisiae deletion strains, locus YOR316C, strain cot1, stronger effect = lower value",1.04
same,normalized growth,"S. cerevisiae deletion strains, locus YPL051W, strain arl3, stronger effect = lower value",0.962
same,normalized growth,"S. cerevisiae deletion strains, locus YPL078C, strain atp4, stronger effect = lower value",1.02
same,normalized growth,"S. cerevisiae deletion strains, locus YPL106C, strain sse1, stronger effect = lower value",0.991
same,normalized growth,"S. cerevisiae deletion strains, locus YPL240C, strain hsp82, stronger effect = lower value",0.999
same,normalized growth,"S. cerevisiae deletion strains, locus YPL241C, strain CIN2, stronger effect = lower value",1.02
same,normalized growth,"S. cerevisiae deletion strains, locus YPR119W, strain clb2, stronger effect = lower value",1.01
same,normalized growth,"S. cerevisiae deletion strains, locus YPR141C, strain kar3, stronger effect = lower value",1.03
same,normalized growth,"S. cerevisiae deletion strains, locus YPR163C, strain tif3, stronger effect = lower value",0.974
same,normalized growth,"S. cerevisiae deletion strains, locus YPR167C, strain met16, stronger effect = lower value",1.03
same,normalized growth,"S. cerevisiae deletion strains, strain wtn01, stronger effect = lower value",0.995
same,normalized growth,"S. cerevisiae strains, strain wild type, stronger effect = lower value",0.925
